Experimental data taken from PubChem BioAssay (NCATS).
Records with an inconclusive call do not appear. The source made the active and inactive calls. The call rests on the fitted dose curve; in most records, active means well fitted curve in the direction sought with a large enough effect; inconclusive means small, poorly fitted or top-dose-only effect, or another doubt; inactive means no such curve, though single readings can be large; an effect the other way counts as inactive or inconclusive.

What was measured:
[1] = target: Glutathione peroxidase 1 (Homo sapiens) (UniProt P07203); assay: Primary qHTS Assay for Inhibitors of Recombinant Selenoprotein Glutathione Peroxidase 1 (GPX1) (AID 1845191); further: nearly all actives have a fitted effect of over 65% in size; on activity, negative = inhibition: on the % scale 0 is the no-effect control and ±100 the full control effect
Outline: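 10 nM GPX1 + cpd, 30 min RT; start w/ 1 mM GSH, 0.5 mM cumene hydroperoxide, 0.5 mM NADPH, 100 nM GR, 0.01% BSA; buffer 50 mM Tris-HCl pH 7.5, 2 mM EDTA, 150 mM NaCl; Fl 340/450, 0 & 15 min.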

[2] = target: Phospholipid hydroperoxide glutathione peroxidase GPX4 (Homo sapiens) (UniProt P36969); assay: Primary qHTS Assay for Inhibitors of Recombinant Selenoprotein Glutathione Peroxidase 4 (GPX4) (AID 1845192); further: nearly all actives have a fitted effect of over 65% in size; on activity change, negative = inhibition: series mostly up to about 50 µM; on the % scale 0 is the no-effect control and ±100 the full control effect
Outline: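 NADPH consumption, followed by fluorescence at 340/450 nm between 0 and 15 min, reports GPX4 activity via coupled glutathione reductase (100 nM). Enzyme 200 nM was pre-exposed to compound 30 min; 0.5 mM cumene hydroperoxide and 1 mM GSH served as substrates.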

[3] = target: Luciferin 4-monooxygenase (Photinus pyralis) (UniProt P08659); assay: Primary firefly luciferase (FLuc) qHTS assay for identification of artifact compounds. (AID 1845220); further: nearly all actives have a fitted effect of over 60% in size;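 on activity change, negative = inhibition: series mostly up to about 54 µM; plate controls were DMSO vehicle for no effect and no enzyme for full effect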
Outline: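 Compounds sat 15 min at room temperature with 10 uM luciferin and 10 uM ATP (pH 7.6 Tris acetate). Firefly luciferase (10 nM final) was then added, and luminescence was read 5 min later. Data normalized to no-enzyme and DMSO controls were Hill-fitted.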

[4] = Primary fluorescence-based thiol-reactive (MSTI) qHTS assay for identification of artifact compounds. (AID 1845221);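 further: series mostly up to about 54 µM; thiol-reactive compounds lower the probe fluorescence signal; nearly all actives have a fitted effect of over 65% in size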
Outline: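 A multi-concentration qHTS design tested compounds against 4 uM MSTI, pH 7.4 phosphate-buffered saline. Plates were protected from light for 1 h at room temperature before imaging fluorescence.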

[5] = tested on: Nanoluciferase (engineered Oplophorus gracilirostris luciferase); assay: Primary Nanoluciferase (NLuc) qHTS assay for identification of artifact compounds. (AID 1845222);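 further: series mostly up to about 54 µM; 0% = DMSO and -100% = no enzyme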
Outline: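 Luminescence from secreted NLuc (filtered, 1:55-diluted S16 cell medium) read 5 min after Nano-Glo substrate; compounds preincubated 15 min, RT. Hill fits of inhibition normalized to DMSO and no-enzyme.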

[6] = Primary redox qHTS assay for identification of artifact compounds. (AID 1845223);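 further: 0% = DMSO and 100% = reference compound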
Outline: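 Amplex Red (25 uM) and HRP (250 mU/mL) in HBSS, with compounds for 15 min, then 250 uM DTT for 30 min, room temperature, dark. Fluorescence 525/598 nm read; normalized to DMSO and 10 uM DA3003; Hill fit.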

Glutathione peroxidase 1 (Homo sapiens), sequence (P07203 whole entry, looked up): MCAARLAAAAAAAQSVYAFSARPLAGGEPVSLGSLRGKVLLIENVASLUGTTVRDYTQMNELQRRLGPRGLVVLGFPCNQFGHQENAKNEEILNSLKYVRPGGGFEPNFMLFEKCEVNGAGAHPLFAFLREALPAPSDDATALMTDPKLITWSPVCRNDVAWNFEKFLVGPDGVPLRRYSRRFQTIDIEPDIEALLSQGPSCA
Phospholipid hydroperoxide glutathione peroxidase GPX4 (Homo sapiens), sequence (P36969 whole entry, looked up): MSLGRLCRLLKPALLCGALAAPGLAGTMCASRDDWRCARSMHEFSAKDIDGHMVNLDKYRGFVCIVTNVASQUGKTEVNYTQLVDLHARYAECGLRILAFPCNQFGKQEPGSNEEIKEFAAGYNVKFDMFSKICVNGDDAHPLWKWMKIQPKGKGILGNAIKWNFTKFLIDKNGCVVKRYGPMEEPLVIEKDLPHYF

O=C(O)/C=C/c1cc2c(cc1O[C@@H]1O[C@H](CO)[C@@H](O)[C@H](O)[C@H]1O)OCO2
inactive: Potency [1] | Potency [2] | Potency [3] | Potency [4] | Potency [5] | Potency [6]

CC1(C)CCC(C)(C)c2cc(C3(c4ccc(C(=O)O)cc4)OCCO3)ccc21
inactive: Potency [1] | Potency [2] | Potency [3] | Potency [4] | Potency [5] | Potency [6]

C/C=C(\C)C(=O)OCC1OC(OC2OC(COC(=O)/C(C)=C/C)C(OC3OC(CO)C(OC(=O)/C(C)=C/C)C(OC(=O)/C(C)=C/C)C3O)C(O)C2O)C(O)C(O)C1OC1OC(CO)C(OC(=O)/C(C)=C/C)C(OC(=O)/C(C)=C/C)C1O (centres undefined)
inactive: Potency [1] | Potency [2] | outcome [3] inactive [at 11.6 µM] | activity change, negative = thiol reactive [4] 7.54% [at 11.5 µM] | activity, negative = inhibition [5] 0% [at 11.6 µM] | redox activity (% of DA3003) [6] 2.12% [at 11.5 µM]

COc1c2c(c(C)c3c1C(=O)OC3)OC1(C)CC(O)C34OC(OC)(OC3(C)C)C(O)CC4(C)C1C2 (centres undefined)
inactive: Potency [1] | Potency [2] | Potency [3] | Potency [4] | Potency [5] | Potency [6]

C=C[C@H]1C(O[C@@H]2O[C@H](CO)[C@@H](O)[C@H](O)[C@H]2O)OC=C2C(=O)N3CCc4c([nH]c5ccccc45)C3CC21 (some centres undefined)
inactive: Potency [1] | Potency [2] | Potency [3] | Potency [4] | Potency [5] | Potency [6]

CC(C)(C)CCN1C[C@@H]2C(CNC(=O)c3cc(Cl)cc(Cl)c3)[C@@H]2C1 (some centres undefined)
inactive: Potency [1] | Potency [2] | Potency [3] | Potency [4] | Potency [5] | Potency [6]

Cn1c(=O)n(-c2ccc(C(C)(C)C#N)cc2)c2c3cc(C#Cc4cccnc4)ccc3ncc21
inactive: Potency [1] | Potency [2] | Potency [3] | Potency [4] | Potency [5] | Potency [6]

C[C@@H]1CC[C@]2(C(=O)O[C@@H]3O[C@H](CO)[C@@H](O)[C@H](O)[C@H]3O)CC[C@]3(C)C(=CCC4[C@@]5(C)C[C@@H](O)[C@H](O)[C@](C)(C(=O)O)C5CC[C@]43C)[C@@H]2[C@]1(C)O (some centres undefined)
inactive: Potency [1] | Potency [2] | Potency [3] | Potency [4] | Potency [5] | Potency [6]

C/C=C/c1cc(OC)c2c(c1)[C@@H](C)[C@@H](c1ccc(O)c(OC)c1)O2
inactive: Potency [1] | Potency [2] | Potency [3] | Potency [4] | Potency [5] | Potency [6]

CC(=O)OC1C[C@]2(C)C(O)CC(C)=C[C@H](OC(=O)c3ccc(O)cc3)C2[C@]1(O)C(C)C (some centres undefined)
inactive: Potency [1] | Potency [2] | Potency [3] | Potency [4] | Potency [5] | Potency [6]

CC(=O)C12OC(C)(C)OC1CC1C3CCC4=CC(=O)C=CC4(C)C3(F)C(O)CC12C (centres undefined)
inactive: Potency [1] | Potency [2] | Potency [3] | Potency [4] | Potency [5] | Potency [6]

C=C1C(O)C(O)C2(CC3C(C)=CCC4C(C)(CO)CCCC34C)OC2C1O (centres undefined)
inactive: Potency [1] | Potency [2] | Potency [3] | Potency [4] | Potency [5] | Potency [6]

Cc1cc(C(=O)N2Cc3cnn(C)c3Nc3ccccc32)ccc1CNC(=O)N1CCC[C@H]1C(=S)N1CCCN(C)CC1
inactive: Potency [1] | Potency [2] | Potency [3] | Potency [4] | Potency [5] | Potency [6]

N#C[C@@H]1C[C@H](F)CN1C(=O)CNC1[C@H]2CN(C(=O)c3ccc(F)cc3)C[C@@H]12 (some centres undefined)
inactive: Potency [1] | Potency [2] | Potency [3] | Potency [4] | Potency [5] | Potency [6]

O=C1CC2(CCCC2)[C@H](O)C(=O)N1CCCCN1CCN(c2ncccn2)CC1
inactive: Potency [1] | Potency [2] | Potency [3] | Potency [4] | Potency [5] | Potency [6]

C[C@@H]1O[C@@H](O[C@H]2[C@H](OC(=O)[C@]34CCC(C)(C)C[C@H]3C3=CCC5[C@@]6(C)CC[C@H](O[C@@H]7O[C@H](C(=O)O)[C@@H](O)[C@H](O)[C@H]7O[C@@H]7O[C@H](CO)[C@H](O)[C@H](O)[C@H]7O)[C@@](C)(C=O)C6CC[C@@]5(C)[C@]3(C)C[C@H]4O)O[C@H](C)[C@H](O[C@@H]3O[C@H](C)[C@H](O)[C@H](O)[C@H]3O)[C@@H]2O)[C@H](O)[C@H](O)[C@H]1O[C@@H]1OC[C@@H](O)[C@H](O[C@@H]2O[C@H](CO)[C@@H](O)[C@H](O)[C@H]2O)[C@H]1O (some centres undefined)
inactive: activity, negative = inhibition [1] 1.71% [at 9.52 µM] | outcome [2] inactive [at 9.73 µM] | outcome [3] inactive [at 6.45 µM] | activity change, negative = thiol reactive [4] 292% [at 6.41 µM] | activity, negative = inhibition [5] 4.73% [at 6.45 µM] | redox activity (% of DA3003) [6] 3.32% [at 6.41 µM]

COc1c(C)c(OCC(O)C(C)(C)O)cc2c1COC2=O (centres undefined)
inactive: Potency [1] | Potency [2] | Potency [3] | Potency [4] | Potency [5] | Potency [6]

CC(C)=CCC[C@](C)(O[C@@H]1O[C@H](CO)[C@@H](O)[C@H](O)[C@H]1O)[C@H]1CC[C@]2(C)[C@@H]1[C@H](O)CC1[C@@]3(C)CC[C@H](O)C(C)(C)C3[C@@H](O[C@@H]3O[C@H](CO)[C@@H](O)[C@H](O)[C@H]3O[C@@H]3OC[C@@H](O)[C@H](O)[C@H]3O)C[C@]12C (some centres undefined)
inactive: Potency [1] | Potency [2] | activity change, negative = inhibition [3] -4.76% [at 11.6 µM] | activity change, negative = thiol reactive [4] 136% [at 11.5 µM] | activity, negative = inhibition [5] -0.941% [at 11.6 µM] | redox activity (% of DA3003) [6] 12.7% [at 11.5 µM]

C=C1C[C@]23C[C@H]1CC[C@H]2[C@@]1(C)CCC[C@@]2(C)C(=O)O[C@@H]([C@@H]3O)[C@@H]12
inactive: Potency [1] | Potency [2] | Potency [3] | Potency [4] | Potency [5] | Potency [6]
